In PubChem BioAssay AID493168 (National Center for Advancing Translational Sciences (NCATS), 2011):
Results filed as inconclusive are left out. A number with no mark means an inactive call. Activity calls are given as the source filed them. Calls follow the shape of the dose curve; as a rule, active = well fitted inhibition curve with a large enough effect; inconclusive = small, poorly fitted or top-dose-only effect, or effect the other way; inactive = flat fitted curve, though single readings scatter.

Molecular target: Ubiquitin carboxyl-terminal hydrolase 2 (Homo sapiens) (UniProt O75604)
Assay: Confirmation Assay for Inhibitors of Ubiquitin-specific Protease USP2a Using CHOP2 as the Reporter; also: nearly all actives have a fitted effect of over 55% in size;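 as to activity change, negative = inhibition: plate controls were DMSO wells for no effect and full inhibition by NEM control for full effect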
Conditions: USP2 core, Ub-CHOP2 coupled reporter fluorescence; series mostly up to 38.3 µM; activity change, negative = inhibition: at the top concentration
Outline: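 Ub-CHOP2 cleavage coupled to reporter activation was read by fluorescence after 60 min at RT, with 25 nM final Ub-CHOP2 and substrate. Enzyme (10 nM final USP2 core) first sat 30 min with compound; data were normalized to NEM and fitted to concentration-response curves.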
Potency is read from the fitted curve at half-maximal effect.

Sequence of Ubiquitin carboxyl-terminal hydrolase 2 (Homo sapiens) (O75604 whole entry, looked up): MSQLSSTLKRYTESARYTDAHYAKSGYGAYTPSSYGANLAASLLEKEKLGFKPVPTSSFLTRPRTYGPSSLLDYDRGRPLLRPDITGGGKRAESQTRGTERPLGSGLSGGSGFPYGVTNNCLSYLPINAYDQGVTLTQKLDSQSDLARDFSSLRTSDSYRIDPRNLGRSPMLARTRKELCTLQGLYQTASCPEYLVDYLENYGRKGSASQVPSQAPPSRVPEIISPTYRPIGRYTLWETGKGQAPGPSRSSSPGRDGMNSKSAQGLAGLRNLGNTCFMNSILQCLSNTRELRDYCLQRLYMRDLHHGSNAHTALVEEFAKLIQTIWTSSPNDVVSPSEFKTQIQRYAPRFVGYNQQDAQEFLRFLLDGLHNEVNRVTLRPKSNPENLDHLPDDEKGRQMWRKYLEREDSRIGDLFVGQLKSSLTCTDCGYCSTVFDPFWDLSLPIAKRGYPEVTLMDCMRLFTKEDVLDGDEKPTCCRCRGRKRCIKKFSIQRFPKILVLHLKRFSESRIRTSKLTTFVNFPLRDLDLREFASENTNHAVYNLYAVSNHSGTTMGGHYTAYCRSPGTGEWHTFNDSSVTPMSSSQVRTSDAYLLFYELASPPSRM

First: Cc1csc(NC(=O)CCn2c(=O)sc3ccccc32)n1
Second: O=C(CCCN1C(=O)c2ccccc2C1=O)NC1=NCCS1
The “activity change, negative = inhibition” value of the first is lower: -5.5% for the first, 3.31% for the second.

Compared with `O=C(OCC(=O)N1CCCCC1)c1cc2ccccc2cc1O`, `COc1ccc(NC(=O)C2CC(=O)OC2c2ccccc2)cc1` (stereo not drawn) is higher in “activity change, negative = inhibition” value: -2.25% for the first, 1.9% for the second.

Compared with `CCOc1ccc(Cn2nnc(C(=O)NCc3ccccc3)c2N)cc1`, `COc1cccc(C(=O)NCc2ccc3[nH]c(C)cc3c2)c1` is higher in “activity change, negative = inhibition” value: -2.45% for the first, -0.781% for the second.

Going from `Cc1ccc(NC(=O)CSc2nc(O)cc(=O)n2-c2ccc(C)cc2)cc1` to `O=C(Nc1ccc(Oc2ccc(Cl)cc2)cc1)c1ncn[nH]1`, the “activity change, negative = inhibition” value rises from -0.886% to 0.723%.

First: COCCn1c(CN(Cc2ccccc2)Cc2ccccc2)nc2c1c(=O)n(C)c(=O)n2C
Second: CC(C)(C)[C@H]1COC(=O)[C@@H](Cc2ccc(F)cc2)C/C=C\C[C@@H](CC(=O)N[C@@H](CO)Cc2ccccc2)C(=O)N1
The “activity change, negative = inhibition” value of the first is higher: 3.16% for the first, 1.41% for the second.

First: Cn1c(SCc2nc3ccccc3s2)nnc1-c1cccs1
Second: Cc1cnc(N)c2c(=O)oc3ccccc3c12
The “activity change, negative = inhibition” value of the first is lower: 2.39% for the first, 5.48% for the second.

Going from `O=C(CCS(=O)(=O)c1ccc(Br)s1)NC1CCCC1` to `CCC(=O)Nc1c2c(nn1-c1ccc(F)cc1)CS(=O)C2` (stereo not drawn), the “activity change, negative = inhibition” value falls from -2.3% to -2.8%.

First: CC(C)C(=O)N=c1sc2cc(F)cc(F)c2n1C
Second: O=C(NCC(c1cccnc1)N1CCN(c2ccc(F)cc2)CC1)OCc1ccccc1 (stereo not drawn)
The “activity change, negative = inhibition” value of the first is lower: 1.36% for the first, 3.62% for the second.

For `N#Cc1cc(Sc2ccccn2)c(Sc2ccccn2)cc1C#N`, the “activity change, negative = inhibition” value was -0.639%.

In the case of `NC1=NC(=O)/C(=C/c2cccc(-c3ccc(S(N)(=O)=O)cc3)c2)S1`, the Potency is reported as 9.27 µM (active).
